NPR1 antag: human Npr1 receptor antagonism | AID 1347048 | 76,000 compounds, 1.6% hits | HEK293 hNpr1 GloSensor cGMP, ANP-stimulated luminescence | Potency, µM (series often up to 46.3 µM), for inactives: at the highest dose activity change, negative = inhibition, actives largely listed as inhibitors; calls by dose curve; also: nearly all actives have a fitted effect of over 60% in size
Target sequence (P16066 whole entry, looked up): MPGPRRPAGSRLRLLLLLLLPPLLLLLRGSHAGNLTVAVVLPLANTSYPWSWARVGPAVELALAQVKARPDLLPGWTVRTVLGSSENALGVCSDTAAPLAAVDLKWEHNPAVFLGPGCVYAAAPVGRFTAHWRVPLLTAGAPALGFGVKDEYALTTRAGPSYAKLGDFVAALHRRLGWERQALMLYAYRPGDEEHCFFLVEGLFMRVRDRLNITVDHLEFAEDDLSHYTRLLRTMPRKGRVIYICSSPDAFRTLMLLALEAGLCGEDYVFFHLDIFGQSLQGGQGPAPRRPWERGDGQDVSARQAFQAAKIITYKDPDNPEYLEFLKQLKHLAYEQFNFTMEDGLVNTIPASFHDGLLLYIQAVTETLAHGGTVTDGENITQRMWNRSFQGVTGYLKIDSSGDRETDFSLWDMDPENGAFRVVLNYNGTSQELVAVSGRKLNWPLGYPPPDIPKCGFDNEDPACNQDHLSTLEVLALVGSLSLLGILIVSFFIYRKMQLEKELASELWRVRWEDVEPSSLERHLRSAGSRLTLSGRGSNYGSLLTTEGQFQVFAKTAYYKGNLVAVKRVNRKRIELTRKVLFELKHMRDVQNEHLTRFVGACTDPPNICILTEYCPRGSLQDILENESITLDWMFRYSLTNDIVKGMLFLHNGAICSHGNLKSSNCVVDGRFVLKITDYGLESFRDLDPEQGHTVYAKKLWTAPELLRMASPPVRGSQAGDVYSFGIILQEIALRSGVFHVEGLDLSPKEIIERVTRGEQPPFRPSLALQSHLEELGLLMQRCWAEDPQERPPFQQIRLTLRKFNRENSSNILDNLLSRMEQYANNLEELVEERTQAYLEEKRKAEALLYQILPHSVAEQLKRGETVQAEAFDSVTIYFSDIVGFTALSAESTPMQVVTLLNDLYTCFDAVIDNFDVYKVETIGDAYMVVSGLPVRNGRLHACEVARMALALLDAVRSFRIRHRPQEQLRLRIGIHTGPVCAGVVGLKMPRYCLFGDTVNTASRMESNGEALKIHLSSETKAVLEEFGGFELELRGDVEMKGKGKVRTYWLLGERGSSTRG
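Compound pre-incubated 30 min at room temperature on GloSensor-loaded HEK293 cells stably carrying hNpr1 and the pGS-40F cGMP biosensor. Stimulation uses hNppA at 0.1 nM final; luminescence is taken at baseline and 20 min post-agonist.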
HEK cytotox: cytotoxic compounds in HEK 293 cells; 94,000 compounds, 6.6% hits; HEK 293 viability, ATP luminescence (CellTiter-Glo), 48-72 h; AID 1345083; Potency, µM (titrated, usually from 115 µM), without a hit: at the top dose activity change, negative = cytotoxicity, most hits filed as inhibitors; also: nearly all actives have a fitted effect of over 60% in size
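HEK 293 cells at 250 cells/well were exposed to compounds by pintool transfer for 48 or 72 hr at 37 degree Celsius, 5% CO2. Viability was read as ATP-coupled luminescence with CellTiter-Glo after 10 min at room temperature.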
NIH3T3 tox: NIH 3T3 cell cytotoxicity; NIH 3T3 viability, CellTiter-Glo ATP luminescence, 48-72 h; Potency, µM (doses to about 96.7 µM), for the others: at the highest dose activity change, negative = cytotoxicity, hits mostly inhibitors; 94,000 compounds, 4.3% hits; AID 1345082; also: nearly all actives have a fitted effect of over 55% in size
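Luminescent ATP readout (CellTiter-Glo, 10 min RT) after 48 or 72 hr compound exposure of NIH 3T3 cells seeded at 400 cells/well in 1536-well format; quantitative HTS.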
Luciferase inh: blocks purified firefly luciferase enzyme activity; P08659; purified P. pyralis luciferase, luminescence, biochemical; Potency, µM (titrated, usually from 115 µM), hits mostly inhibitors; 76,000 compounds, 2.5% hits; AID 1347043; also: nearly all actives have a fitted effect of over 65% in size
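Inhibitors were tested against purified firefly luciferase in a biochemical, low-substrate format (both substrates at 10uM) and luminescence measured with a CCD imager.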
Numbers without * were called inactive; i = inactive; ? = inconclusive; nt = no result given; ! = not active in a repeat; [ ] = dose if it differs, or a comment. The list is not random: actives were taken first. Their share in the collection is about 11%. Unless noted, calls follow the shape of the dose curve; as a rule, active = well fitted curve in the direction sought with a large enough effect; inconclusive = small, poorly fitted or top-dose-only effect, or another doubt; inactive = no such curve, though single readings can be large; an effect the other way counts as inactive or inconclusive. % is scaled to controls: 0 for no effect and ±100 for the full control effect; potency is read from the fitted curve at half-maximal effect.

SMILES	NPR1 antag	HEK cytotox	NIH3T3 tox	Luciferase inh
O=C1CCN(Cc2cccnc2)CCCC(c2nc(-c3cccnc3)no2)CCN1 (stereo not drawn)	-2%	?	-3%	i
CN(CCC1CCOCC1)C(=O)c1cc(COc2ccccc2F)[nH]n1	4%	11%	i	i
CN(C)Cc1cccc(-c2cc3c(ccn3Cc3cccnc3)c(C3=CCOCC3)n2)c1	0%[70.6 µM]	35µM*	?	i
COc1ccccc1CN1CCc2nc(C(=O)NCc3cccc(F)c3)oc2CC1	-3%[70.6 µM]	?	?	i
Cn1ncc2c(C(=O)NCC#N)cc(-c3ccc(F)cc3)nc21	nt	?	35µM*	nt
Cc1nn(-c2ccccc2)c2c1C(C(C)C)N(C1CN(C(=O)C3CCCC3)C1)C2=O (stereo not drawn)	nt	45µM*	40µM*	nt
O=C(NCCc1ccccc1)C1CCCCN1Cc1ccc(-c2ccsc2)cc1 (stereo not drawn)	nt	28µM*	?	nt
Cc1ccc(-c2cc3c(nc2-c2ccccc2)nc(C(=O)NCCN(C)C)n3C)cc1	3%[70.6 µM]	40µM*	11µM*	i
CCOc1ccccc1CN1CCC2(CCN(C(=O)c3ccccc3F)CC2)Oc2ccccc21	0%	?	?	i
Cc1noc(-c2ccc(OC(F)(F)F)cc2)c1C(=O)NCCCc1ccccc1	2%	71µM*	?	i
CCC(C)NC(=O)c1cc(-c2cccc(OC)c2)nc2c1cnn2C (stereo not drawn)	nt	100µM*!	?	nt
O=C1Nc2ccccc2CC12CCN(Cc1ccc(OC(F)(F)F)cc1)CC2	0%	?	?	i
O=C(CC1=CCCCC1)N1C[C@@H](CO)[C@H](c2nc(C3CC3)no2)C1	0%	i	-6%	i
C#CCNC(=O)c1nc(-c2cc(Cl)cc(Cl)c2)c2ccccn12	-1%[70.6 µM]	63µM*	-6%[138 µM]	i
COc1ccc(-c2ccc(C(=O)NCc3ccc(C(F)(F)F)cc3)cc2)nn1	nt	-1%	-17%	nt
CN1C[C@@H](NC(=O)c2cnccn2)C[C@H]1c1nc(-c2ccc(OC(F)(F)F)cc2)no1	-18%[70.6 µM]	89µM*	?	i
COc1cccc(CN2CCCC3(CCN(Cc4ccccc4)C3)C2=O)c1OC (stereo not drawn)	-3%	?	?	i
CC1=C[C@@H](CN2CCN(c3cnccn3)CC2)[C@H](C(C)C)C[C@H]1Cc1nnc(-c2cccnc2)o1	?	35µM*	?	i
Cc1cn2nc(C(=O)NCc3ccccc3F)cc2c(N(C)Cc2ccccc2)n1	14%	?	?	i
O=C(Cc1ccc(N(Cc2cccc(F)c2)C(=O)c2ccco2)cc1)Nc1ccccc1	0%	45µM*	35µM*	i
COc1ccc(NC(=O)N[C@H]2CO[C@H]3[C@@H]2OC[C@@H]3n2nnnc2Oc2ccc(-n3cncn3)cc2)cc1	-19%	i	-5%	i
COc1ccc2nc([C@H]3CCN(Cc4ccc5c(c4)OCO5)C3)[nH]c2c1	-1%[70.6 µM]	?	?	i
CN(C)CCNC(=O)c1nc(-c2cccc(N3CCOCC3)c2)cc2c1ccn2C	3%[70.6 µM]	?	?	i
Cn1c([C@H]2CCN(Cc3ccc(Cl)cc3)C2)nc2ccccc21	?	?	100µM*	i
Cc1ccc(-c2ccc3nnc(CNC(=O)c4cc(F)ccc4Cl)n3n2)cc1	0%	32µM*	?	i
SMILES	NPR1 antag	HEK cytotox	NIH3T3 tox	Luciferase inh
O=C(c1ccc(Cl)nc1)N1CCC2(C1)C(=O)N(CCc1ccccc1)c1ccccc12 (stereo not drawn)	6%	?	?	i
CC(C)NC(=O)N1CCCC(c2noc(COc3ccccc3F)n2)C1 (stereo not drawn)	0%	-8%	-21%	i
COc1cccc(-c2cn3cc(C(=O)NCCc4ccc(Cl)cc4)nc3s2)c1	nt	32µM*	-13%	nt
CN(Cc1ccccc1C(F)(F)F)C(=O)c1ccccc1	23%[70.6 µM]	?	-16%[138 µM]	i
CCN(CC)CC(=O)N1CCC(C(=O)Nc2ccc(-c3nc4ccccc4o3)cc2)CC1	1%	22µM*	22µM*	i
CC(Cc1ccc2c(c1)OCO2)CN1CCC(CO)(CN2CCCC2)CC1 (stereo not drawn)	-11%	?	40µM*	i
COCCCn1c(=O)c(C(=O)N2CCN([S+](=O)([O-])c3c(C)noc3C)CC2)nc2cccnc21	nt	i	-20%	nt
CCn1ccc2sc(C)c(C(=O)NCc3ccccc3C)c2c1=O	-10%	-12%	i	i
Cc1ccc(C(=O)CCc2nc(C3CC(=O)N(C4CCCCC4)C3)no2)cc1 (stereo not drawn)	-18%	40µM*	?	i
CCOC(=O)[C@H]1[C@@H](O)C(=O)NC12CCN(C(=O)c1csc(-c3cccs3)n1)CC2	nt	-31%	?	nt
COc1ccc(-c2cc(N3CCN(C(=O)c4ccccc4Br)CC3)n[nH]2)cc1	?	?	?	i
O=C(c1ccncn1)N1CCC(Oc2cnc3c(ccn3-c3cncnc3)c2)CC1	4%[70.6 µM]	?	-19%[138 µM]	i
COc1cc(-c2ccc(-c3nc(CC(C)C)no3)cn2)cc(OC)c1OC	1%	?	?	i
COc1ccc(-c2cc(N3CCCC(NC(=O)c4cc(C)ccc4C)C3)n[nH]2)cc1 (stereo not drawn)	-19%	?	32µM*	i
C=CCNC(=O)[C@@H]1Cc2cn(Cc3cccnc3)c3cccc(c23)[C@H](CC(C)C)N1	-18%[70.6 µM]	50µM*	?	i
O=C(CC1CCCN(c2cnn(CC3CC3)c(=O)c2)C1)N1CCN(c2ccccc2)CC1 (stereo not drawn)	?	50µM*	?	i
Cc1ccc(-c2c(C(=O)NCc3cccc(C(F)(F)F)c3)nc3sccn23)cc1	nt	22µM*	?	nt
COc1cccc(-c2ccc(C(=O)N3CCC(NC(=O)c4ccc(C)cc4)CC3)cc2)c1	nt	?	-32%	nt
O=C(Cc1cccc(C(F)(F)F)c1)N1CCCc2ncc(C(=O)N3CCCC[C@@H]3Cc3ccccc3)cc21	-4%	79µM*	?	i
COC1CCCN(C(=O)c2cc(-c3ccc(F)cc3)cc3ncn(C)c23)C1 (stereo not drawn)	1%[70.6 µM]	?	-26%[138 µM]	25µM*
O=C(NCc1ccc(F)cc1)c1cc(-c2cccc(C(F)(F)F)c2)c2cccn2n1	nt	25µM*	?	nt
Cc1ncccc1-c1nc2cc(C(=O)NCCCc3ccccc3)ccc2o1	nt	79µM*	50µM*	nt
O=C(Nc1cccc(Cl)c1)C1CCCN1c1nc2ncccc2o1 (stereo not drawn)	-1%	-18%	-28%	i
Cc1ccc(NC(=O)N2CCC(CCNC(=O)C3CCCC3)CC2)cc1	-1%	1%	-6%	i
COc1cccc(CN2CCCC(N3CCN(c4cccc(C(F)(F)F)c4)CC3)C2)c1O (stereo not drawn)	-14%	32µM*	?	i
CCOc1ccccc1NC(=O)Nc1cccc(-c2ccc(N3CCCC3)nn2)c1	-24%	-22%	-25%	6.3µM*
Cc1ccc(C(=O)N2CCCC2C(=O)N2CCC(c3nc4ccncc4[nH]3)C2)cc1 (stereo not drawn)	nt	-1%	-8%	nt
CCN1c2cc(C(=O)Nc3ccc(C)cc3)ccc2C(=O)N2CCCCC21 (stereo not drawn)	?	40µM*	35µM*	i
